Values joined by “and” are separate entries in the source; they are usually repeats but may differ in a detail not shown here. Equal values may be shown once. Inconclusive results are not listed. Active and inactive are the calls of the source. The call rests on the fitted dose curve; in most records, active means well fitted inhibition curve with a large enough effect; inconclusive means small, poorly fitted or top-dose-only effect; inactive means flat fitted curve, though single readings scatter.

Assay in all cases: qHTS profiling for inhibitors of Plasmodium falciparum proliferation (AID 504749); further: nearly all actives have a fitted effect of over 60% in size
What all share (conditions): P. falciparum in erythrocytes, SYBR Green DNA, 72 h; series mostly up to 28.7 µM

Experiment [1] concerns CP269. The method, boiled down: (§1)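 In a 72 h erythrocytic culture (37 C, humidified, 5% CO2) at 2.5% hematocrit and 0.3% starting parasitemia, compounds were tested; SYBR Green I in detergent lysis buffer stained parasite DNA overnight.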
Experiment [2] concerns CP286. The method in brief:
as §1

Experiment [3] deals with CP325. The method in brief: as §1
Experiment [4] deals with CP335. The method, boiled down: as §1
For experiment [5], the system named is DIV17. The method in brief: as §1
Experiment [6] has as its system Dd2. The method in brief:
as §1

For experiment [7], the system named is FAB9. The method, boiled down: as §1
In experiment [8] the test system is GB4. The method in brief:
as §1

For experiment [9], the system named is HB3. The method, boiled down: as §1
For experiment [10], the system named is ICS. The method in brief:
as §1

For experiment [11], the system named is JCK. The method in brief: as §1
The test system of experiment [12] is CP291. The method in brief:
as §1

In experiment [13] the test system is CP297. The method, boiled down: as §1
Experiment [14] has as its system CP305. The method, boiled down: as §1
In experiment [15] the test system is CP315. The method in brief: as §1
In experiment [16] the test system is CP329. The method, boiled down:
as §1

The test system of experiment [17] is DFO2036. The method, boiled down:
as §1

Experiment [18] concerns DIV14. The method, boiled down: as §1
The test system of experiment [19] is DIV30. The method, boiled down: as §1
Experiment [20] has as its system ECU. The method in brief:
as §1
Potency means the concentration at half of the fitted maximal effect.

As for `CN(C)c1ccc(C(=C2C=CC(=[N+](C)C)C=C2)c2ccccc2)cc1`, the Potency in experiment [1] is 10.7 µM (active); in experiment [2] it was 2 µM (active); in experiment [3], 12 µM (active); in experiment [4], 4.78 µM (active); in experiment [5], 6.01 µM (active); in [6], 11.2 µM (active). Also, the Potency is 4.26 µM (active) in [8], 11.2 µM (active) in experiment [9] and 2.24 µM (active) in experiment [10]. Besides, the Potency entry in experiment [7] and in experiment [11] was “inactive” throughout.

On to `CCCCCCCCCCCC(=O)[O][Sn]([CH2]CCC)([CH2]CCC)[O]C(=O)CCCCCCCCCCC`, for which the Potency entry in experiment [1], in [12], in [13], in experiment [14], in experiment [15] and in experiment [3] was “inactive” throughout. Also, the Potency entry in experiment [16], in [4], in experiment [17], in [18], in experiment [5] and in [19] was “inactive” throughout. For the same molecule, the Potency result in experiment [6], in experiment [20], in [7], in [8], in experiment [9] and in experiment [11] was “inactive” each time.

Turning to `O=C(OCc1ccccc1)c1ccccc1`, the Potency entry in experiment [1], in [2], in experiment [12], in experiment [13], in experiment [14] and in experiment [15] was “inactive” each time. The Potency entry in [3], in [16], in [4], in experiment [17], in [18] and in [19] was “inactive” in each case. Besides, the Potency result in experiment [6], in experiment [20], in [7], in experiment [8], in [9] and in [10] was “inactive” each time. The Potency entry in experiment [11] was “inactive”.

Consider `CCCCC[C@H](O)/C=C/[C@@H]1[C@@H](C/C=C\CCCC(=O)O)[C@@H](O)C[C@H]1O`, for which the Potency result in experiment [1], in experiment [2], in experiment [12], in experiment [13], in experiment [14] and in experiment [15] was “inactive” in each case. For the same molecule, the Potency result in experiment [3], in experiment [16], in experiment [17], in experiment [18], in [5] and in experiment [19] was “inactive” throughout. In addition, the Potency entry in [6], in experiment [20], in [7], in experiment [8], in experiment [9] and in experiment [10] was “inactive” throughout. Besides, the Potency result in experiment [11] is “inactive”.

As to `Nc1c(CC(=O)O)cccc1C(=O)c1ccc(Br)cc1`, the Potency entry in experiment [1], in [2], in [12], in experiment [14], in [15] and in [3] was “inactive” in each case. Also, the Potency result in [16], in experiment [4], in [17], in experiment [18], in experiment [5] and in experiment [19] was “inactive” in each case. The Potency entry in [6], in [20], in experiment [7], in experiment [8], in experiment [9] and in [10] was “inactive” each time. Also, the Potency result in experiment [11] was “inactive”.

In the case of `CN1[C@@H]2CC[C@H]1CC(OC(c1ccccc1)c1ccccc1)C2` (stereo partly drawn), the Potency in [2] was 11.2 µM (active); in experiment [17], 12.6 µM (active); in experiment [18], 2.39 µM (active) and 1.9 µM (active); in [5], 5.36 µM (active) and 4.26 µM (active); in [6], 6.31 µM (active); in [8], 8.49 µM (active). In addition, the Potency was 10 µM (active) and 11.2 µM (active) in experiment [10]; 11.2 µM (active) in experiment [11]. In addition, the Potency entry in [13], in experiment [15], in [3], in experiment [16], in experiment [7] and in [9] was “inactive” in each case.

On to `COc1ccc(-c2cc(=S)ss2)cc1`, for which the Potency entry in [1], in experiment [2], in experiment [12], in [13], in [14] and in experiment [15] was “inactive” each time. In addition, the Potency entry in experiment [3], in [16], in [4], in [17], in experiment [18] and in [5] was “inactive” in each case. Besides, the Potency entry in [6], in [7], in experiment [8], in [9] and in experiment [11] was “inactive” throughout. The Potency was 12.6 µM (active) in experiment [20] and 7.94 µM (active) in experiment [10].

Turning to `O=C(Nc1ccc(C(=O)O)c(O)c1)c1ccccc1`, the Potency entry in experiment [1], in experiment [2], in experiment [12], in experiment [13], in [14] and in experiment [15] was “inactive” in each case. For the same molecule, the Potency entry in [3], in experiment [16], in [4], in experiment [17], in [18] and in experiment [19] was “inactive” each time. Moreover, the Potency entry in experiment [6], in [20], in [7], in experiment [8], in [9] and in experiment [10] was “inactive” each time. For the same molecule, the Potency result in experiment [11] was “inactive”.

With `Clc1ccccc1-c1nc(-c2ccncc2)no1`, the Potency entry in experiment [1], in experiment [2], in experiment [12], in experiment [13], in experiment [14] and in [15] was “inactive” each time. Moreover, the Potency entry in experiment [3], in experiment [16], in experiment [4], in [17], in [19] and in [6] was “inactive” each time. Also, the Potency result in [7], in experiment [8], in experiment [9] and in [11] was “inactive” each time. Also, the Potency in [5] was 15.1 µM (active).

`CN1[C@@H](CC(=O)c2ccccc2)CCC[C@H]1C[C@H](O)c1ccccc1`: the Potency result in experiment [1], in experiment [13], in [15], in [3], in [4] and in [7] was “inactive” throughout. Also, the Potency entry in experiment [9] was “inactive”. In addition, the Potency is 13.5 µM (active) in experiment [18]; 10.7 µM (active) in experiment [5]; 10 µM (active) in experiment [6]; 10.7 µM (active) in [8]; 11.2 µM (active) in experiment [10].

`O=C(O)c1cc(O)c(O)c(O)c1`: the Potency entry in [1], in experiment [2], in experiment [12], in experiment [13], in experiment [14] and in experiment [15] was “inactive” each time. Besides, the Potency result in experiment [3], in experiment [16], in experiment [17], in [19], in [20] and in experiment [9] was “inactive” in each case.

On to `COc1cc(CNC(=O)CCCC/C=C/C(C)C)ccc1O`, for which the Potency result in experiment [1], in experiment [2], in [12], in [13], in [14] and in experiment [15] was “inactive” in each case. In addition, the Potency result in [3], in [16], in [4], in [17], in experiment [18] and in [5] was “inactive” throughout. Besides, the Potency result in experiment [6], in experiment [20], in experiment [7], in experiment [8], in [9] and in experiment [10] was “inactive” throughout. The Potency result in experiment [11] is “inactive”.

As for `C[S+](CC[C@H](N)C(=O)O)C[C@H]1O[C@@H](n2cnc3c(N)ncnc32)[C@H](O)[C@@H]1O` (stereo partly drawn), the Potency entry in experiment [1], in experiment [2], in experiment [12], in [13], in [14] and in [15] was “inactive” in each case. In addition, the Potency entry in [3], in experiment [16], in [4], in experiment [18], in experiment [5] and in experiment [19] was “inactive” each time. Moreover, the Potency entry in [6], in experiment [7], in experiment [8], in experiment [9], in experiment [10] and in [11] was “inactive” in each case.

`COc1cc(/C=C/C(=O)CC(=O)/C=C/c2ccc(O)c(OC)c2)ccc1O`: the Potency in [13] was 13.5 µM (active); in experiment [18], 16.9 µM (active); in experiment [5] it was 13.5 µM (active); in experiment [19], 13.5 µM (active); in [6], 12.6 µM (active); in experiment [20], 1 µM (active). In experiment [8], the Potency is 12 µM (active). The Potency entry in experiment [7] and in [11] was “inactive” throughout.

As to `Nc1cc(-c2ccncc2)c[nH]c1=O`, the Potency result in [1], in experiment [2], in [12], in experiment [13], in experiment [14] and in experiment [15] was “inactive” throughout. Further, the Potency result in experiment [3], in experiment [16], in experiment [4], in experiment [17], in experiment [5] and in [19] was “inactive” in each case. In addition, the Potency entry in experiment [6], in experiment [20], in experiment [7], in [8], in [9] and in experiment [10] was “inactive” in each case. The Potency entry in experiment [11] is “inactive”.

`O=C(O)Cc1ccc(-c2ccccc2)cc1`: the Potency entry in [1], in [2], in experiment [12], in experiment [13], in experiment [14] and in experiment [15] was “inactive” each time. Besides, the Potency result in experiment [3], in experiment [16], in experiment [17], in experiment [18], in experiment [5] and in [19] was “inactive” in each case. For the same molecule, the Potency result in experiment [6], in [20], in experiment [7], in [8], in [9] and in experiment [10] was “inactive” throughout. The Potency result in [11] is “inactive”.

Values taken from PubChem BioAssay (NCATS).
